# Measured values from the antibiotic and cytotoxicity screens of Wong et al. (2023).
# Out of some 39,000 compounds screened, about 1,500 (3.8%) were called active. This excerpt belongs to a sample that is enriched for actives.
# Tested on: HSkMC (human skeletal muscle cells)
# Assay: cytotoxicity call (relative viability < 0.9)
# Settings: 10 µM
row,Structure (SMILES),cytotoxicity call
1,COc1ccc(S(=O)(=O)Nc2ccc3c(c2)CC(=O)N([C@@H](C)CO)C[C@@H](C)[C@@H](CN(C)C(=O)Nc2c(C)noc2C)O3)cc1,inactive
2,C[C@@H]1CN([C@H](C)CO)C(=O)c2cc(NC(=O)Nc3cccc4ccccc34)ccc2O[C@H]1CN(C)Cc1ccc(-c2ccccc2)cc1,inactive
3,Cc1ccc(C(N)=S)c(=O)[nH]1,inactive
4,C[C@@H]1CN([C@H](C)CO)C(=O)Cc2cc(NC(=O)Nc3cccc4ccccc34)ccc2O[C@@H]1CN(C)Cc1ccncc1,inactive
5,C[C@@H]1CCCCO[C@H](CN(C)C(=O)Nc2ccccc2)[C@@H](C)CN([C@@H](C)CO)C(=O)c2cc(NC(=O)Cc3ccccc3)ccc2O1,inactive
6,CCN(CC)CCOc1ccc(Nc2ncc3cc(-c4c(Cl)cccc4Cl)c(=O)n(C)c3n2)cc1,active
7,C[C@@H]1CCCCO[C@@H](CN(C)Cc2ccc(Cl)c(Cl)c2)[C@H](C)CN([C@@H](C)CO)C(=O)c2cc(NC(=O)Cc3ccccc3)ccc2O1,inactive
8,C[C@H](CO)N1C[C@H](C)[C@@H](CN(C)Cc2ccc3c(c2)OCO3)Oc2ccc(NC(=O)Nc3ccc(C(F)(F)F)cc3)cc2CC1=O,active
9,Cc1noc(C)c1NC(=O)N(C)C[C@H]1Oc2ccc(NC(=O)Nc3cccc4ccccc34)cc2C(=O)N([C@@H](C)CO)C[C@H]1C,inactive
10,CCc1nc2ccccc2c(C(=O)Nc2cccc(Cl)c2)c1C,inactive
11,C[C@@H]1CN([C@@H](C)CO)C(=O)c2cc(NC(=O)Nc3ccc(C(F)(F)F)cc3)ccc2O[C@@H](C)CCCCO[C@H]1CN(C)C(=O)c1ccccc1,inactive
12,C[C@@H]1CN([C@@H](C)CO)C(=O)c2cc(NC(=O)Nc3ccc(C(F)(F)F)cc3)ccc2O[C@@H](C)CCCCO[C@@H]1CN(C)Cc1ccc(C(F)(F)F)cc1,inactive
13,Cc1noc(C)c1NC(=O)N(C)C[C@H]1Oc2ncc(C#CCN(C)C)cc2C(=O)N([C@H](C)CO)C[C@H]1C,inactive
14,C[C@H](CO)N1C[C@H](C)[C@@H](CN(C)Cc2ccc(Oc3ccccc3)cc2)Oc2ccc(NC(=O)Nc3ccc4c(c3)OCO4)cc2CC1=O,active
15,Cc1ccc(S(=O)(=O)N(C)C[C@@H]2Oc3c(NC(=O)Nc4ccc(C(F)(F)F)cc4)cccc3C(=O)N([C@@H](C)CO)C[C@H]2C)cc1,inactive
16,Nc1nc(Cl)nc2c1ncn2[C@@H]1O[C@H](CO)[C@@H](O)[C@H]1O,inactive
17,COC1=C2C[C@@H](C)C[C@H](OC)[C@H](O)[C@@H](C)/C=C(\C)[C@H](OC(N)=O)[C@@H](OC)/C=C\C=C(/C)C(=O)NC(=CC1=O)C2=O,inactive
18,C[C@H]1CN([C@@H](C)CO)C(=O)c2c(c3ccccc3n2C)-c2ccccc2CO[C@@H]1CN(C)Cc1cccc(C(F)(F)F)c1,active
19,Clc1ccc(C(Cn2ccnc2)OCc2ccsc2Cl)c(Cl)c1 (centres undefined),inactive
20,O=C(Nc1ccc([N+](=O)[O-])cc1Cl)c1cc(Cl)ccc1O,active
21,C[C@H](CO)N1C[C@H](C)[C@H](CN(C)Cc2ccc(-c3ccccc3)cc2)Oc2ccc(NC(=O)NC3CCCCC3)cc2CC1=O,inactive
22,C[C@H](CO)N1C[C@H](C)[C@@H](CN(C)Cc2ccc(Cl)c(Cl)c2)OCCCC[C@H](C)Oc2ccc(NC(=O)c3ccccc3)cc2C1=O,inactive

row,Structure (SMILES),cytotoxicity call
1,C[C@H](CO)N1C[C@H](C)[C@H](CN(C)C(=O)c2ccc(N3CCN(C)CC3)cc2)OCc2cn(nn2)CCCC1=O,inactive
2,C[C@@H]1CN([C@H](C)CO)C(=O)c2cc(NC(=O)Nc3ccc(F)cc3)ccc2O[C@H]1CN(C)Cc1ccc(Cl)c(Cl)c1,inactive
3,C[C@@H]1CN([C@@H](C)CO)C(=O)c2cc(NC(=O)CCC(F)(F)F)ccc2O[C@@H](C)CCCCO[C@H]1CN(C)C(=O)Nc1cccc2ccccc12,active
4,CN(C)CC#Cc1ccc([C@H]2[C@@H](CO)N3CCCCN(C(=O)CN(C)C)C[C@H]23)cc1,inactive
5,COc1cccc(S(=O)(=O)N(C)C[C@@H]2Oc3ncc(C#CCN(C)C)cc3C(=O)N([C@H](C)CO)C[C@@H]2C)c1,inactive
6,C[C@@H]1CN([C@H](C)CO)C(=O)c2cc(NC(=O)NC3CCCCC3)ccc2O[C@@H](C)CCCCO[C@H]1CN(C)S(=O)(=O)c1cccs1,inactive
7,C[C@@H]1CN([C@@H](C)CO)C(=O)c2cc(NC(=O)Nc3ccc(F)cc3)ccc2O[C@@H](C)CCCCO[C@@H]1CN(C)C(=O)CCCN(C)C,inactive
8,Cc1noc(C)c1NC(=O)N(C)C[C@@H]1Oc2ccc(NC(=O)C3CC3)cc2C(=O)N([C@H](C)CO)C[C@H]1C,inactive
9,C[C@@H]1CN([C@@H](C)CO)C(=O)c2cc(NC(=O)Nc3ccc(F)cc3)ccc2O[C@@H](C)CCCCO[C@H]1CN(C)CC1CCCCC1,inactive
10,CCN1CCN(C2=C(NS(=O)(=O)c3ccc(Br)cc3)C(=O)c3ccccc3C2=O)CC1,inactive
11,O=C(C[C@@H]1CC[C@H]2[C@@H](COC[C@H](O)CN2C(=O)c2cccnc2)O1)NCc1ccc(-c2ccccc2)cc1,inactive
12,Nc1ncnc2c1ncn2[C@@H]1O[C@H](CO)[C@@H](O)[C@H]1O,inactive
13,Nc1ncnc2c1ncn2[C@H]1O[C@@H](CO)[C@H](O)[C@@H]1S,inactive
14,Cc1ccc(S(=O)(=O)Nc2ccc3c(c2)C(=O)N([C@H](C)CO)C[C@H](C)[C@H](CN(C)Cc2ccc(Cl)c(Cl)c2)OCCCC[C@H](C)O3)cc1,inactive
15,C[C@H]1O[C@@H](O[C@H]2[C@@H](O)C[C@H](O[C@H]3[C@@H](O)C[C@H](O[C@H]4CC[C@@]5(C)[C@H](CC[C@@H]6[C@@H]5C[C@@H](O)[C@@]5(C)[C@@H](C7=CC(=O)OC7)CC[C@]65O)C4)O[C@@H]3C)O[C@@H]2C)C[C@H](O)[C@@H]1O,active
16,C[C@H](CO)N1C[C@H](C)[C@@H](CN(C)Cc2ccc(Cl)c(Cl)c2)OCCCC[C@H](C)Oc2ccc(NC(=O)Nc3ccc4c(c3)OCO4)cc2C1=O,active
17,COc1ccc(S(=O)(=O)Nc2ccc3c(c2)C(=O)N([C@@H](C)CO)C[C@@H](C)[C@H](CN(C)S(C)(=O)=O)O3)cc1,inactive
18,C[C@H](O)[C@H](O)[C@@H](O)[C@@H](O)/C=N/NC(=O)CCCCC(=O)NO,inactive
19,COc1ccc(NC(=O)Nc2ccc3c(c2)C(=O)N([C@@H](C)CO)C[C@@H](C)[C@@H](CN(C)Cc2ccc(C(F)(F)F)cc2)OCCCC[C@H](C)O3)cc1,inactive
20,CCS(=O)(=O)N1C[C@]2(CN(C2)C(=O)Nc2c(noc2C)C)c2c(n(c3cc(ccc23)OC)C)[C@H]1CO,inactive
21,C[C@@H]1CCCCO[C@H](CN(C)Cc2ccc(C(F)(F)F)cc2)[C@H](C)CN([C@@H](C)CO)C(=O)c2cc(NC(=O)CCC(F)(F)F)ccc2O1,inactive
22,C[C@@H]1CCCCO[C@@H](CN(C)C(=O)Cc2ccccc2)[C@@H](C)CN([C@H](C)CO)C(=O)c2cc(NC(=O)Cc3ccccc3)ccc2O1,inactive
